Hit rate of the full screen: of about 39,000 compounds, about 3,300 (8.5%) were called active. Only a selection was taken, and actives are over-represented in it overall.

The test system of the experiment is HepG2. Briefly: cytotoxicity call (relative viability < 0.9). The note with it: 10 µM.
Regarding `C[C@H]1CCCCO[C@@H](CN(C)Cc2ccc(C(F)(F)F)cc2)[C@@H](C)CN([C@@H](C)CO)C(=O)c2cc(NC(=O)C3CCCCC3)ccc2O1`, the cytotoxicity call is “inactive”.
In the case of `O=[N+]([O-])c1ccc(/C=C/CN(C/C=C/c2ccc([N+](=O)[O-])cc2)CCNS(=O)(=O)c2cccc3cnccc23)cc1` it was “inactive”; in that of `C[C@H]1CN([C@@H](C)CO)C(=O)c2cc(NC(=O)CCN3CCOCC3)ccc2O[C@H]1CN(C)C(=O)Nc1ccc2c(c1)OCO2`, “inactive”; in that of `C[C@H]1CCCCO[C@@H](CN(C)C(=O)c2ccccc2)[C@@H](C)CN([C@@H](C)CO)C(=O)c2cc(NC(=O)C3CCCCC3)ccc2O1`, “inactive”.
In the case of `COc1ccc(NC(=O)Nc2cccc3c2O[C@@H](CN(C)CC2CCCCC2)[C@@H](C)CN([C@@H](C)CO)C3=O)cc1` it was “inactive”.
In the case of `CSCC[C@H](NC(=O)[C@H](Cc1c[nH]c2ccccc12)NC(=O)CNC(=O)[C@@H](NC(=O)[C@H](Cc1ccc(OS(=O)(=O)O)cc1)NC(=O)[C@H](CC(=O)O)NC(=O)[C@H](CCC(N)=O)NC(=O)[C@@H]1CCC(=O)N1)[C@@H](C)O)C(=O)N[C@@H](CC(=O)O)C(=O)N[C@@H](Cc1ccccc1)C(N)=O` it was “inactive”; in that of `Cn1c(=O)c2cc(S(=O)(=O)NCCC(=O)NC3CCCC3)ccc2n(C)c1=O`, “active”.
Turning to `C[C@H]1CN([C@@H](C)CO)C(=O)c2cccc(NS(=O)(=O)c3cn(C)cn3)c2O[C@H]1CN(C)C(=O)NC1CCCCC1`, the cytotoxicity call is “inactive”.
On to `C[C@@H]1CCCCO[C@H](CN(C)S(=O)(=O)c2ccc(Cl)cc2)[C@H](C)CN([C@H](C)CO)C(=O)c2cc(NC(=O)NC3CCCCC3)ccc2O1`, for which the cytotoxicity call was “active”.
On to `CC(C)(C)OC(=O)C[C@@H]1CC=CC[C@@H](CC(=O)N[C@H](CO)Cc2ccccc2)C(=O)N[C@@H](C(C)(C)C)COC1=O`, for which the cytotoxicity call was “inactive”.
In the case of `O=C(N/N=C/[C@H](O)[C@@H](O)[C@@H](O)[C@H](O)CO)c1ccccn1` it was “inactive”; in that of `C[C@@H]1CN([C@H](C)CO)C(=O)c2cccc(NC(=O)c3ccncc3)c2O[C@H]1CN(C)Cc1ccc2c(c1)OCO2`, “inactive”.
Turning to `O=c1cc(-c2ccc(O)cc2)oc2cc(O)cc(O)c12`, the cytotoxicity call was “inactive”.
In the case of `Cc1noc(C)c1NC(=O)N(C)C[C@H]1Oc2ccc(NC(=O)c3ccncc3)cc2C(=O)N([C@@H](C)CO)C[C@@H]1C`, the cytotoxicity call is “inactive”.
With `COc1ccc(S(=O)(=O)N(C)C[C@@H]2Oc3ccc(NC(=O)Cc4ccccc4)cc3CC(=O)N([C@H](C)CO)C[C@H]2C)cc1` the entry was “inactive”; with `Cc1ccc(Cn2c3ccccc3c3ccccc32)cc1`, “inactive”.
With `COc1ccc(cc1)S(=O)(=O)N1C[C@]2(C1)CN([C@@H](CO)c1c2c2ccc(cc2n1C)OC)C(=O)CN(C)C` the entry was “inactive”; with `O=C(O)/C=C/c1cnc[nH]1`, “inactive”.
Consider `C[C@@H]1CN([C@@H](C)CO)C(=O)c2c(c3ccccc3n2C)-c2ccccc2CO[C@@H]1CN(C)Cc1ccc2c(c1)OCCN2C`, for which the cytotoxicity call was “inactive”.
In the case of `C[C@@H]1CN([C@H](C)CO)C(=O)Cc2cc(NS(C)(=O)=O)ccc2O[C@@H]1CN(C)Cc1ccc(C(F)(F)F)cc1` it was “inactive”; in that of `C[C@@H]1CN([C@@H](C)CO)C(=O)c2cc(NC(=O)Nc3ccc4c(c3)OCO4)ccc2O[C@@H]1CN(C)S(C)(=O)=O`, “inactive”.
With `C[C@H](CO)N1C[C@H](C)[C@H](CN(C)C(=O)Nc2ccc(C(F)(F)F)cc2)Oc2ccc(NC(=O)Cc3ccccc3)cc2CC1=O` the entry was “inactive”; with `C[C@@H]1CCCCO[C@@H](CN(C)C(=O)Nc2ccc(C(F)(F)F)cc2)[C@@H](C)CN([C@H](C)CO)C(=O)c2cc(NS(=O)(=O)c3ccccc3)ccc2O1`, “active”; with `COc1cccc(NC(=O)N(C)C[C@@H]2Oc3cc(C#Cc4ccncc4)ccc3S(=O)(=O)N([C@@H](C)CO)C[C@H]2C)c1`, “active”.
In the case of `C[C@@H]1CN([C@H](C)CO)C(=O)c2cc(NC(=O)CCN3CCOCC3)ccc2O[C@@H]1CN(C)Cc1ccc2c(c1)OCO2` it was “inactive”.
Take `CC(C)CC#Cc1ccc2c(c1)O[C@H](CN(C)Cc1cncnc1)[C@@H](C)CN([C@@H](C)CO)S2(=O)=O`: the cytotoxicity call was “inactive”.
In the case of `COc1cccc(S(=O)(=O)N2C[C@H](O)COC[C@H]3O[C@@H](CC(=O)NCCCN4CCOCC4)CC[C@@H]32)c1` it was “inactive”; in that of `C[C@@H]1CCCCO[C@H](CN(C)Cc2ccc(C(F)(F)F)cc2)[C@H](C)CN([C@H](C)CO)C(=O)c2cc(NS(=O)(=O)c3ccc(Cl)cc3)ccc2O1`, “active”.
In the case of `C[C@@H]1CN([C@@H](C)CO)C(=O)c2c(c3ccccc3n2C)-c2ccccc2CO[C@@H]1CN(C)Cc1ccc(C(F)(F)F)cc1` it was “inactive”; in that of `C[C@@H]1CN([C@@H](C)CO)C(=O)Cc2cc(NC(=O)C3CC3)ccc2O[C@@H]1CN(C)S(=O)(=O)c1cccs1`, “inactive”.
As to `COc1ccccc1CNC(=O)C[C@H]1C[C@H]2c3cc(NC(=O)Nc4ccc(C(F)(F)F)cc4)ccc3O[C@H]2[C@H](CO)O1`, the cytotoxicity call was “inactive”.
In the case of `C[C@@H]1CN([C@H](C)CO)C(=O)Cc2cc(NC(=O)Nc3ccc(C(F)(F)F)cc3)ccc2O[C@H]1CN(C)Cc1ccc(C(=O)O)cc1` it was “inactive”; in that of `COc1ccc(CN(C)C[C@H]2OCCCC[C@@H](C)Oc3ccc(NC(=O)NC4CCCCC4)cc3C(=O)N([C@H](C)CO)C[C@H]2C)cc1`, “active”; in that of `C[C@@H]1CN([C@@H](C)CO)C(=O)Cc2cc(NS(=O)(=O)c3ccccc3)ccc2O[C@@H]1CN(C)S(C)(=O)=O`, “inactive”.
Turning to `COc1ccc(C#Cc2ccc3c(c2)[C@]2(C(=O)N3)[C@H](C(=O)N3CCCCCCC3)[C@H]3C(=O)O[C@H](c4ccccc4)[C@H](c4ccccc4)N3[C@@H]2c2ccc(O)cc2)cc1`, the cytotoxicity call is “active”.
`CN(C)CCN(Cc1ccccc1)c1ccccn1.O=C(O)CC(O)(CC(=O)O)C(=O)O`: the cytotoxicity call was “active”.
In the case of `C[C@@H]1CCCCO[C@@H](CN(C)CC2CC2)[C@H](C)CN([C@@H](C)CO)C(=O)c2cc(NS(=O)(=O)c3ccc(Cl)cc3)ccc2O1` it was “inactive”.
Turning to `Cc1noc(C)c1NC(=O)Nc1cccc2c1O[C@H](CN(C)Cc1ccc(C(F)(F)F)cc1)[C@@H](C)CN([C@H](C)CO)C2=O`, the cytotoxicity call was “inactive”.
Consider `C[C@H](CO)N1C[C@H](C)[C@@H](CN(C)Cc2ccc(Oc3ccccc3)cc2)Oc2ccc(NC(=O)CCC(F)(F)F)cc2C1=O`, for which the cytotoxicity call is “inactive”.
On to `COc1ccc(NC(=O)Nc2cccc3c2O[C@@H](CN(C)Cc2ccc(C(=O)Nc4ccccc4N)cc2)[C@H](C)CN([C@H](C)CO)C3=O)cc1`, for which the cytotoxicity call is “inactive”.
With `CC(C)NC(=O)N(C)C[C@H]1Oc2ccc(NS(=O)(=O)c3ccc(F)cc3)cc2CC(=O)N([C@@H](C)CO)C[C@@H]1C` the entry was “inactive”.
For the molecule `Cc1cccc(-c2nc3ccccc3n2CCC(C)C)c1`, the cytotoxicity call was “inactive”.
With `C[C@H]1CN([C@@H](C)CO)C(=O)Cc2cc(NC(=O)c3ccncc3)ccc2O[C@@H]1CN(C)S(C)(=O)=O` the entry was “inactive”; with `C=CC[C@@H](CC(=O)N[C@H](CO)Cc1ccccc1)C(=O)NC[C@H](OC(=O)[C@@H](CC=C)Cc1ccc(F)cc1)c1ccccc1`, “active”.
`C[C@H](CO)N1C[C@H](C)[C@@H](CN(C)C(=O)Nc2ccc(C(F)(F)F)cc2)Oc2ccc(NS(=O)(=O)c3ccc(F)cc3)cc2C1=O`: the cytotoxicity call was “inactive”.
In the case of `CC(=O)O[C@H]1C[C@@H]2CC[C@@H]3[C@H](CC[C@@]4(C)[C@H]3C[C@H]([N+]3(C)CCCCC3)[C@@H]4OC(C)=O)[C@@]2(C)C[C@@H]1N1CCCCC1` it was “inactive”; in that of `CN(C)C(=O)C[C@@H]1CC[C@@H](NC(=O)C2CCOCC2)[C@H](CO)O1`, “inactive”.
`COC(=O)C[C@@H]1C[C@@H](C)[C@@H]2C(=O)c3c(O)c4c(c(O)c3C(=O)[C@@H]2[C@@H]1O)[C@H]1C[C@@H](O)[C@@]4(O)[C@@H](C)O1`: the cytotoxicity call is “active”.
With `O=[N+]([O-])c1ccc(O)c2ncccc12`, the cytotoxicity call was “active”.
In the case of `O=C1N[C@@H](Cc2c[nH]c3ccccc23)COC(=O)[C@@H](Cc2ccc(F)cc2)CC=CC[C@@H]1CC(=O)N(CCO)Cc1ccccc1` it was “active”; in that of `Cc1ccc(-n2nc(C(C)(C)C)cc2NC(=O)Nc2ccc(OCCN3CCOCC3)c3ccccc23)cc1`, “active”; in that of `CN1C(=O)c2cc(NC(=O)C3CCCC3)ccc2OC[C@H]2O[C@@H](CC(=O)NCCc3ccncc3)CC[C@H]21`, “inactive”.
On to `O=C(C[C@@H]1C=C[C@@H](NS(=O)(=O)c2ccccc2)[C@H](CO)O1)NCc1ccncn1`, for which the cytotoxicity call is “inactive”.
With `O=C(CCCN1CC=C(n2c(=O)[nH]c3ccccc32)CC1)c1ccc(F)cc1`, the cytotoxicity call was “inactive”.
In the case of `C[C@H](CO)N1C[C@H](C)[C@@H](CN(C)S(=O)(=O)c2cccs2)Oc2ccc(NS(C)(=O)=O)cc2CC1=O` it was “inactive”; in that of `Cc1noc(C)c1S(=O)(=O)Nc1cccc2c1O[C@H](CN(C)C(=O)NC1CCCCC1)[C@H](C)CN([C@@H](C)CO)C2=O`, “inactive”; in that of `COc1ccc(NC(=O)Nc2ccc3c(c2)C(=O)N([C@H](C)CO)C[C@H](C)[C@H](CN(C)Cc2ccc(Oc4ccccc4)cc2)O3)cc1`, “inactive”.
With `CCN(CC)CCOCCOC(=O)C1(c2ccccc2)CCCC1.O=C(O)CC(O)(CC(=O)O)C(=O)O`, the cytotoxicity call is “active”.
Consider `COc1cc2c(cc1OC)C(=O)C(CC1CCN(Cc3ccccc3)CC1)C2.Cl` (stereo unspecified), for which the cytotoxicity call is “inactive”.
With `CC12CCC3c4ccc(O)cc4CCC3C1CC(O)C2O` (stereo unspecified), the cytotoxicity call is “inactive”.
In the case of `C[C@@H]1CN([C@H](C)CO)C(=O)c2c(c3ccccc3n2C)-c2ccccc2CO[C@@H]1CN(C)Cc1ccc2c(c1)OCCN2C`, the cytotoxicity call is “active”.
With `C[C@@H]1CCCCO[C@H](CN(C)CC2CCCCC2)[C@H](C)CN([C@@H](C)CO)C(=O)c2cc(NC(=O)Nc3ccc(F)cc3)ccc2O1` the entry was “active”; with `CN(C)CCc1cc(Br)c(OCCCNC(=O)/C=C/c2cc(Br)c(OCCN3CCCC3)c(Br)c2)c(Br)c1`, “active”; with `C[C@@H]1CN([C@H](C)CO)C(=O)c2cc(NC(=O)Nc3ccc(F)cc3)ccc2O[C@@H](C)CCCCO[C@@H]1CN(C)Cc1ccccc1`, “inactive”.
Turning to `C[C@@H]1CN([C@H](C)CO)C(=O)Cc2cc(NC(=O)Nc3cccc4ccccc34)ccc2O[C@@H]1CN(C)Cc1ccc(Oc2ccccc2)cc1`, the cytotoxicity call was “active”.
In the case of `COc1ccc(S(=O)(=O)N(C)C[C@H]2Oc3c(NC(=O)c4ccncc4)cccc3C(=O)N([C@H](C)CO)C[C@H]2C)cc1` it was “inactive”.

These data come from the antibiotic and cytotoxicity screens of Wong et al. (2023).
